Assay results from ChEMBL document CHEMBL3988442, “University of Dundee, Small-Polar-MMV Screening Library” (2021).
The campaign covered roughly 48,000 compounds. About 13,000 (27%) showed an effect of 50% or more. The list shows a part of the results.

System: Wolbachia pipientis
Experiment: Anti-Wolbachia Cell-Based Screen
Assay type: functional
Parameters: scale not given: in the data most compounds retested in dose-response had high values
Details: 5 µM

Row | Compound | Percent Effect
1 | COc1ccc(CN2CCC(C(N)=O)CC2)cc1SC(F)(F)F | 0.6878%
2 | CCc1ncc2c(n1)CN(C(=O)CNC(=O)C(C)C)C2 | -10.3%
3 | c1cnc(N2CCC(c3csc(Nc4cnccn4)n3)CC2)nc1 | 101.3%
4 | CC(C)c1nc(CN(C)C(=O)CNS(=O)(=O)c2cccs2)no1 | -26.42%
5 | O=C(c1ccoc1)N1CCC2(CCCN(c3ncc(F)cn3)C2)C1 (stereo not drawn) | 105.6%
6 | O=C(Cc1ccc2c(c1)CCC2)N1CCCC1Cn1cccn1 (stereo not drawn) | 137.3%
7 | CCOC(=O)c1coc(N2CCC(N3CCC(O)CC3)CC2)n1 | -0.9238%
8 | CNc1cccc(C2CCCN(C(=O)c3cccnc3)C2)n1 (stereo not drawn) | 119.9%
9 | COCCCN(Cc1ccncc1)C(=O)C1COc2ccccc2C1 (stereo not drawn) | -18.33%
10 | O=C(NCCN1CCCCCC1)c1cccc(Cl)c1Cl | -3.616%
11 | CN(C)C(=O)COC[C@]12COC[C@H]1CN(CCc1ccccc1)C2.O=C(O)C(F)(F)F | 103%
12 | O=C(O)C(F)(F)F.O=C1CC(c2ccncc2)C2(CCN(C(=O)c3cccs3)CC2)N1 (stereo not drawn) | 1.39%
13 | CS(=O)(=O)N1CCC2(CN(C(=O)c3cccnc3)C2)C1.O=C(O)C(F)(F)F | -8.829%
14 | Cc1cc(F)ccc1-c1ccccc1CC1CNCCNC1=O.Cl (stereo not drawn) | 140%
15 | O=C(O)C(F)(F)F.c1cnc(N2CCO[C@H]3CN(CC4CCC4)C[C@H]32)cn1 | 107.5%
16 | CCCn1cc(C(=O)NCCC(=O)NC2CCCCC2)c(C)n1 | -18.08%
17 | CS(=O)(=O)N1CCc2sc(C(=O)NCc3ccccc3)cc21 | 99.89%
18 | Cc1nc(C)n(CC2CN(CCCc3ccccc3)CCO2)n1 (stereo not drawn) | -18.17%
19 | COc1ccc(Br)c(C(=O)N2CCCC(c3nc(C)no3)C2)c1 (stereo not drawn) | -8.45%
20 | O=C1CC(c2cccc(O)c2)c2c(c(C(=O)O)cn2-c2ccccc2)N1 (stereo not drawn) | 2.755%
21 | COc1ccc(-c2ccncc2)cc1CNC1CCCC1 | -7.134%
22 | CN(C)C(C)(C)CNCc1cn(C)nc1-c1cccnc1.Cl | 8.677%
23 | COCCNC(=O)Cn1nc(C(C)C)c2cnn(C(C)(C)C)c2c1=O | -0.4126%
24 | COc1cccc2c1OCC(CNC(=O)Cn1ccnc1C)C2 (stereo not drawn) | -7.516%
25 | CCNC(=O)[C@@H]1C[C@H](N)CN1C(=O)CCc1ccccc1Cl | -6.305%
26 | O=C(c1ccncc1)N1C[C@@H]2CC[C@H](C1)N(C(=O)N1CCOCC1)C2 | 7.35%
27 | COc1ccc2cc(C3CN(C(=O)C4CCOCC4)CCO3)ccc2c1 (stereo not drawn) | -17.44%

Row | Compound | Percent Effect
28 | CN(CCCc1cc(-c2ccc(F)cc2)n[nH]1)C(=O)CCn1cncn1 | -5.05%
29 | CCOCC1CN(Cc2ccoc2)Cc2ncn(CC3CC3)c21 (stereo not drawn) | -9.148%
30 | Cn1nnnc1SCCC(=O)NCC(C)(C)c1ccccc1F | -11.64%
31 | Cc1cc(=O)[nH]cc1C(=O)N1CCN(C)c2ccccc2C1 | 99.2%
32 | CSCCC(NC(N)=O)C(=O)NCc1cnn(-c2ccccc2)c1 (stereo not drawn) | -24.8%
33 | COc1ccc(CN2CCCn3cncc3C2)cc1Cn1cncn1 | 17.87%
34 | CC(C)(C)OC(=O)Cn1nc(C2CC2)cc(C(F)(F)F)c1=O | 2.885%
35 | Cc1noc(C)c1CN1CCC2(CC1)NC(=O)CC2c1cnn(C)c1 (stereo not drawn) | 100%
36 | CN(C)CCO[C@H]1CN(Cc2ccoc2)[C@@H]2COC[C@H]12.O=C(O)C(F)(F)F.O=C(O)C(F)(F)F | -9.926%
37 | CN(C)C(=O)Cc1nc(CN2CCCCC2Cn2cncn2)cs1 (stereo not drawn) | -10.91%
38 | CC(C)(C)n1ncc2c(=O)n(CC(=O)NCCc3ccccc3)cnc21 | 21.71%
39 | O=C(NCC(O)c1ccc(F)cc1F)c1cccnc1O (stereo not drawn) | -11.89%
40 | O=C1C(Sc2cnn[nH]2)CCCN1c1ccccc1F (stereo not drawn) | -1.507%
41 | c1ccc2sc(N3CCOC(Cn4cccn4)C3)nc2c1 (stereo not drawn) | 4.7%
42 | CCN(CC)S(=O)(=O)N1CCCC(c2ccc(C(=O)O)cc2)C1 (stereo not drawn) | -2.613%
43 | O=C(CN1CCNC1=O)NCc1ccc2sccc2c1 | 117.7%
44 | Cc1ccn2ncc(C(=O)N3CCCC(c4noc(C)n4)C3)c2n1 (stereo not drawn) | 1.825%
45 | N#CC(Sc1nnnn1C1CCOCC1)C1CCCCC1 (stereo not drawn) | 11.61%
46 | Cc1ccc(C(=O)NCCCN(C(C)C)S(C)(=O)=O)c(=O)[nH]1 | 16.76%
47 | OC1CCN(C2CCN(Cc3cnc(-c4cccs4)nc3)CC2)CC1 | 3.199%
48 | COC(=O)C(c1cc(F)ccc1F)N(C)C(=O)c1ccnc(C)n1 (stereo not drawn) | 4.378%
49 | CN1CCN(c2ccc(NS(=O)(=O)c3ccc(Cl)s3)cc2C(=O)O)CC1 | 118.1%
50 | CC(c1nc(C2CC2)no1)N1CCN(Cc2ccccc2)CC1 (stereo not drawn) | 7.857%
51 | CCS(=O)(=O)N1CC(c2nc(-c3cccs3)no2)C1 | 0.556%
52 | Cc1ccc(F)cc1NS(=O)(=O)c1cc2c(c(C(=O)O)c1)OCCO2 | 117.8%
53 | Cc1ccc(C)c(S(=O)(=O)NCCNc2ccc(-n3cccc3)nn2)c1 | 14.81%
